# Data: PubChem BioAssay (EPA / NIEHS)
# Values joined by “and” are separate entries in the source; they are usually repeats but may differ in a detail not shown here. Equal values may be shown once. Results filed as inconclusive are left out. A structure can be active in one record and inactive in another. Active and inactive are the calls of the source. How the source made its calls, unless noted: active means hit-call score of the fitted dose curve at least 0.9, where 1 is the maximum; inactive means score below 0.9.
# What was measured:
# [1] = read-out: Collagen III, COL3A1 (gene 1281); assay: BSK_MyoF_CollagenIII: BioMAP Diversity Plus: MyoF Assay for Collagen III Biomarker Activity (AID 2284239); conditions: primary human lung fibroblasts
# In short: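 Primary human lung fibroblasts (BioMAP MyoF system) exposed 24 h. Collagen III measured by ELISA; positive-direction fit relative to DMSO.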
# [2] = CCTE_Mundy_HCI_hNP1_Casp3_7: CCTE's Caspase-Glo 3/7 Assay in human neuroprogenitor cells for Apoptosis, Mundy Lab (AID 2284240)
# In short: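 Luminescent caspase-3/7 readout, 26.5 h post-dose, in human neural progenitor cells from WA09 embryonic stem cells. Cells grew 40–44 h at 37 °C, 5% CO2 before chemical addition. Activity analysed as signal increase over DMSO baseline.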
# [3] = read-out: Interleukin 17F (IL17F), IL17F (gene 112744); assay: BSK_BT_xIL17F: BioMAP Diversity Plus: BT Assay for Interleukin 17F (IL17F) Biomarker Activity (AID 2284243); conditions: primary human B cells with PBMC
# In short: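 Human PBMC co-cultured with B cells, compound exposure 24 h; secreted IL-17F quantified by Luminex xMAP, referenced to DMSO control. PBMC viability measured in parallel by Alamar Blue reduction.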
# [4] = read-out: Actin alpha 1 (ACTA1), ACTA1 (gene 58); assay: BSK_MyoF_ACTA1: BioMAP Diversity Plus: MyoF Assay for Actin alpha 1 (ACTA1) Biomarker Activity (AID 2284244); conditions: primary human lung fibroblasts
# In short: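 Cells were exposed to chemical for 24 h before a-SMA levels were quantified by ELISA in human lung fibroblasts. Increases were fitted against DMSO as negative control; parallel SRB staining (0.1% after 10% TCA fixation, 560 nm) assessed cytotoxicity.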
# [5] = read-out: Interleukin 2 (IL2), IL2 (gene 3558); assay: BSK_BT_xIL2: BioMAP Diversity Plus: BT Assay for Interleukin 2 (IL2) Biomarker Activity (AID 2284245); conditions: primary human B cells with PBMC
# In short: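 The BT system combines human B cells with peripheral blood mononuclear cells. Twenty-four hours after chemical dosing, secreted IL-2 was measured with xMAP bead technology, and responses were analyzed as increases over DMSO controls.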
# [6] = read-out: Basic fibroblast growth factor (bFGF), FGF2 (gene 2247); assay: BSK_MyoF_bFGF: BioMAP Diversity Plus: MyoF Assay for Basic fibroblast growth factor (bFGF) Biomarker Activity (AID 2284246); conditions: primary human lung fibroblasts
# In short: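 Chemicals are added to human lung fibroblast cultures and incubated 24 h. bFGF is then measured by ELISA, while parallel cultures receive SRB staining for total protein as a cytotoxicity check. Data are fitted upward against DMSO.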
# [7] = read-out: Monokine induced gamma interferon (MIG), CXCL9 (gene 4283); assay: BSK_KF3CT_MIG: BioMAP Diversity Plus: KF3CT Assay for Monokine induced gamma interferon (MIG) Biomarker Activity (AID 2284248); conditions: primary human keratinocytes with fibroblasts
# In short: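 Human keratinocyte–foreskin fibroblast co-culture; MIG measured by ELISA 24 h after chemical dosing, fitted upward versus DMSO. Cytotoxicity was assessed in parallel cultures by SRB total-protein staining read at 560 nm.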
# [8] = read-out: Vascular cell adhesion molecule 1 (VCAM1), VCAM1 (gene 7412); assay: BSK_BF4T_VCAM1: BioMAP Diversity Plus: BF4T Assay for Vascular cell adhesion molecule 1 (VCAM1) Biomarker Activity (AID 2284249); conditions: primary human bronchial epithelial cells with fibroblasts
# In short: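 Cell-surface VCAM-1 quantified by ELISA after 24 h chemical exposure of human bronchial epithelial/dermal fibroblast co-cultures, with SRB staining in parallel wells for cytotoxicity; DMSO baseline, positive-direction fitting.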
# [9] = read-out: Collagen IV, COL4A1 (gene 1282); assay: BSK_MyoF_CollagenIV: BioMAP Diversity Plus: MyoF Assay for Collagen IV Biomarker Activity (AID 2284247); conditions: primary human lung fibroblasts
# In short: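 Human lung fibroblast system, 24 h chemical exposure. Endpoint: Collagen IV by ELISA, upward fit vs DMSO.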
# [10] = CCTE_Mundy_HCI_hNP1_CellTiter: CCTE's Cell Titer-Glo 2 Assay in human neuroprogenitor cells for Viability, Mundy Lab (AID 2284241; active means hit-call score of the fitted dose curve at least 0.9, where 1 is the maximum)
# In short: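 Viability read as luminescent ATP content (CellTiter-Glo, 30 min room temperature) twenty-four hours after dosing, relative to DMSO. Cells: WA09-derived hNP1 neuroprogenitors on poly-L-ornithine/laminin, plated 40 to 44 hours before chemical.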
structure (smiles),measurement,setting,value
NC(=O)C(F)(F)C(F)(F)C(F)(F)C(F)(F)C(N)=O,outcome,[1],inactive
same,outcome,[2],inactive
same,outcome,[3],inactive
same,outcome,[4],inactive
same,outcome,[5],inactive
same,outcome,[6],inactive
same,outcome,[7],inactive
same,outcome,[8],inactive
C=C(C)C(=O)OCC(F)(F)C(F)(F)C(F)(F)C(F)F,outcome,[1],inactive
same,AC50,[3],22.9 µM (active)
same,outcome,[3],inactive
same,AC50,[4],14.4 µM (active)
same,outcome,[4],inactive
same,outcome,[5],inactive
same,outcome,[6],inactive
same,outcome,[7],inactive
same,outcome,[8],inactive
Cc1cnccn1,outcome,[1],inactive
same,outcome,[3],inactive
same,outcome,[4],inactive
same,outcome,[5],inactive
same,outcome,[6],inactive
Cc1ccc(O)c(-n2nc3ccccc3n2)c1,outcome,[1],inactive
same,outcome,[3],inactive
same,outcome,[4],inactive
same,outcome,[5],inactive
same,outcome,[6],inactive
CCN(CC)c1ccc2c(c1)Oc1cc(N(CC)CC)ccc1C21OC(=O)c2ccccc21,outcome,[1],inactive
same,outcome,[3],inactive
same,outcome,[4],inactive
same,outcome,[5],inactive
same,outcome,[6],inactive
CC(C)CCCC(C)CCO (stereo not drawn),AC50,[1],35.3 µM (active)
same,outcome,[3],inactive
same,AC50,[4],30.9 µM (active)
same,outcome,[5],inactive
same,outcome,[6],inactive
same,outcome,[9],inactive
O=C=Nc1cccc2c(N=C=O)cccc12,outcome,[1],inactive
same,outcome,[3],inactive
same,outcome,[4],inactive
same,outcome,[5],inactive
same,outcome,[6],inactive
COC(F)(C(F)F)C(F)(F)F (stereo not drawn),outcome,[1],inactive
same,outcome,[3],inactive
same,AC50,[4],0.556 µM (active)
same,outcome,[4],inactive
same,outcome,[5],inactive
same,outcome,[6],inactive
same,outcome,[9],inactive
same,outcome,[7],inactive
same,outcome,[8],inactive
O=C(O)C(F)(F)C(F)(F)C(F)(F)OC(F)(F)F,outcome,[1],inactive
same,outcome,[2],inactive
same,outcome,[10],inactive
same,outcome,[3],inactive
same,outcome,[4],inactive
same,outcome,[5],inactive
same,outcome,[6],inactive
same,outcome,[9],inactive
same,outcome,[7],inactive
same,outcome,[8],inactive
OCC(F)(F)C(F)(F)C(F)(F)C(F)(F)C(F)(F)C(F)(F)C(F)(F)C(F)(F)CO,AC50,[1],37.1 µM (active) and 45.7 µM (active)
same,AC50,[3],53.8 µM (active) and 38.5 µM (active)
same,AC50,[4],44.9 µM (active) and 42.5 µM (active)
same,AC50,[5],54.7 µM (active) and 46.9 µM (active)
same,AC50,[6],54.4 µM (active)
same,outcome,[6],inactive
same,AC50,[7],49.2 µM (active) and 48.4 µM (active)
same,AC50,[8],12 µM (active)
same,outcome,[8],inactive
Cc1cc(O)c(C(C)(C)C)cc1C(C)(C)C,AC50,[1],5.41 µM (active)
same,AC50,[3],27.3 µM (active)
same,AC50,[4],3.74 µM (active)
same,AC50,[5],31.2 µM (active)
same,AC50,[6],5.37 µM (active)
CC1=CC2C3C=CC(C3)C2C1C (stereo not drawn),outcome,[1],inactive
same,outcome,[3],inactive
same,outcome,[4],inactive
same,outcome,[5],inactive
same,outcome,[6],inactive
Cc1ccc(S(=O)(=O)C(I)I)cc1,AC50,[1],10.5 µM (active)
same,AC50,[3],2.77 µM (active)
same,AC50,[4],7.35 µM (active)
same,AC50,[5],4.47 µM (active)
same,AC50,[6],12.5 µM (active)
O=C(O)C(F)(F)C(F)(F)C(F)(F)C(F)(F)C(F)(F)C(F)(F)C(F)F,outcome,[1],inactive
same,outcome,[3],inactive
same,AC50,[4],0.232 µM (active)
same,outcome,[4],inactive
same,outcome,[5],inactive
same,outcome,[6],inactive
same,outcome,[9],inactive
same,outcome,[7],inactive
same,outcome,[8],inactive
CCN(CC)c1ccc(C=O)cc1,outcome,[1],inactive
same,outcome,[3],inactive
same,outcome,[4],inactive
same,outcome,[5],inactive
same,outcome,[6],inactive
same,outcome,[9],inactive
C=CC(=O)OCC(F)(F)C(F)(F)C(F)(F)C(F)(F)C(F)(F)C(F)(F)C(F)(F)C(F)F,outcome,[1],inactive
same,AC50,[3],18.8 µM (active)
same,AC50,[4],30 µM (active) and 19.5 µM (active)
same,AC50,[5],44.5 µM (active)
same,outcome,[5],inactive
same,outcome,[6],inactive
same,outcome,[7],inactive
same,outcome,[8],inactive
OCCCCC(F)(F)C(F)(F)C(F)(F)C(F)(F)F,outcome,[1],inactive
same,outcome,[2],inactive
same,outcome,[10],inactive
same,AC50,[3],21.7 µM (active)
same,outcome,[3],inactive
same,outcome,[4],inactive
same,outcome,[5],inactive
same,outcome,[6],inactive
same,outcome,[9],inactive
same,outcome,[7],inactive
same,outcome,[8],inactive
NC(=O)C(F)(F)C(F)(F)C(F)(F)C(F)(F)C(F)(F)C(F)(F)C(F)(F)F,outcome,[1],inactive
same,outcome,[2],inactive
same,outcome,[10],inactive
same,outcome,[3],inactive
same,outcome,[4],inactive
same,AC50,[5],30 µM (active)
same,outcome,[5],inactive
same,outcome,[6],inactive
same,outcome,[9],inactive
same,outcome,[7],inactive
same,outcome,[8],inactive
NC(O)(C(F)(F)F)C(F)(F)F,outcome,[1],inactive
same,outcome,[2],inactive
same,outcome,[10],inactive
same,outcome,[3],inactive
same,outcome,[4],inactive
same,outcome,[5],inactive
same,outcome,[6],inactive
same,outcome,[7],inactive
same,outcome,[8],inactive
Brc1nc2ccccc2s1,outcome,[1],inactive
same,outcome,[3],inactive
same,outcome,[4],inactive
same,AC50,[5],0.431 µM (active)
same,outcome,[6],inactive
same,outcome,[9],inactive
CCOC(C=C(C)CCC=C(C)C)OCC,AC50,[1],20 µM (active)
same,outcome,[3],inactive
same,AC50,[4],7.77 µM (active)
same,outcome,[5],inactive
same,AC50,[6],30.7 µM (active)
same,outcome,[9],inactive
OCCCC(F)(F)C(F)(F)C(F)(F)C(F)(F)C(F)(F)C(F)(F)C(F)(F)C(F)(F)F,AC50,[1],13.5 µM (active) and 12.2 µM (active)
same,outcome,[2],inactive
same,outcome,[10],inactive
same,AC50,[3],22.4 µM (active) and 19.1 µM (active)
same,AC50,[4],10.3 µM (active) and 10.6 µM (active)
same,AC50,[5],43.4 µM (active) and 46.9 µM (active)
same,AC50,[6],10.1 µM (active) and 9.64 µM (active)
same,AC50,[7],14.8 µM (active) and 15.3 µM (active)
same,AC50,[8],13.9 µM (active) and 16.8 µM (active)
C=CC(=O)OCC(F)(F)C(F)(F)C(F)(F)COC(=O)C=C,AC50,[1],13.9 µM (active) and 14.7 µM (active)
same,outcome,[2],inactive
same,outcome,[10],inactive
same,AC50,[3],2.89 µM (active) and 3.25 µM (active)
same,AC50,[4],8.23 µM (active) and 4.42 µM (active)
same,AC50,[5],9.03 µM (active) and 9.56 µM (active)
same,AC50,[6],15.9 µM (active) and 14.7 µM (active)
same,AC50,[7],23.2 µM (active) and 22.2 µM (active)
same,AC50,[8],7.91 µM (active) and 8.05 µM (active)
Cc1cc(C)c(O)c(C(C)(C)C)c1,AC50,[1],30.5 µM (active)
same,outcome,[3],inactive
same,AC50,[4],29.8 µM (active)
same,outcome,[5],inactive
same,AC50,[6],36.8 µM (active)
same,AC50,[9],32.4 µM (active)
O=C(O)CCC(F)(F)C(F)(F)C(F)(F)C(F)(F)C(F)(F)C(F)(F)C(F)(F)F,outcome,[1],inactive
same,outcome,[2],inactive
same,outcome,[10],inactive
same,outcome,[3],inactive
same,outcome,[4],inactive
same,AC50,[5],2.38 µM (active)
same,outcome,[5],inactive
same,outcome,[6],inactive
same,outcome,[7],inactive
same,outcome,[8],inactive
CCN(CC)c1ccc(C=O)c(O)c1,outcome,[1],inactive
same,outcome,[3],inactive
same,outcome,[4],inactive
same,outcome,[5],inactive
same,outcome,[6],inactive
O=C(F)C1(F)C(F)(F)C(F)(F)C(F)(F)C(F)(F)C1(F)F,outcome,[1],inactive
same,outcome,[2],inactive
same,outcome,[10],inactive
same,outcome,[3],inactive
same,outcome,[4],inactive
same,outcome,[5],inactive
same,outcome,[6],inactive
same,outcome,[7],inactive
same,outcome,[8],inactive
O=C=NCc1cccc(CN=C=O)c1,outcome,[1],inactive
same,outcome,[3],inactive
same,outcome,[4],inactive
same,outcome,[5],inactive
same,outcome,[6],inactive
O=S(=O)(O)CCC(F)(F)C(F)(F)C(F)(F)C(F)(F)C(F)(F)C(F)(F)C(F)(F)C(F)(F)F,outcome,[1],inactive
same,outcome,[2],inactive
same,outcome,[3],inactive
same,outcome,[4],inactive
same,outcome,[5],inactive
same,outcome,[6],inactive
same,outcome,[7],inactive
same,outcome,[8],inactive
O=C(O)C(F)(F)C(F)(F)C(F)(F)OC(F)(C(F)(F)F)C(F)(F)F,outcome,[1],inactive
same,outcome,[2],inactive
same,outcome,[10],inactive
same,outcome,[3],inactive
same,outcome,[4],inactive
same,outcome,[5],inactive
same,outcome,[6],inactive
same,outcome,[9],inactive
same,outcome,[7],inactive
same,outcome,[8],inactive
O=C(O)CCC(F)(F)C(F)(F)C(F)(F)F,outcome,[1],inactive
same,outcome,[2],inactive
same,outcome,[10],inactive
same,outcome,[3],inactive
same,outcome,[4],inactive
same,outcome,[5],inactive
same,outcome,[6],inactive
same,outcome,[9],inactive
same,outcome,[7],inactive
same,outcome,[8],inactive
